Experimental data reported in the antibiotic and cytotoxicity screens of Wong et al. (2023).
Among all 39,000 compounds or so, about 1,500 (3.8%) were called active. The full list was thinned out, with actives kept by preference.

Each compound was assayed on HSkMC (human skeletal muscle cells) (assay: cytotoxicity call (relative viability < 0.9)). Details: 10 µM.

| Compound | cytotoxicity call |
| --- | --- |
| C[C@H]1CN([C@@H](C)CO)C(=O)c2cc(NC(=O)Nc3ccc4c(c3)OCO4)ccc2O[C@H]1CN(C)Cc1ccc(Cl)c(Cl)c1 | inactive |
| Cc1noc(C)c1S(=O)(=O)Nc1ccc2c(c1)C(=O)N([C@@H](C)CO)C[C@H](C)[C@H](CN(C)C(=O)Nc1ccccc1)O2 | inactive |
| COc1ccccc1C#Cc1cnc2c(c1)C(=O)N([C@@H](C)CO)C[C@@H](C)[C@H](CN(C)S(=O)(=O)c1cn(C)cn1)O2 | inactive |
| O=C(C[C@H]1CC[C@H]2[C@@H](COC[C@@H](O)CN2Cc2cc(F)ccc2F)O1)N[C@H]1CCN(Cc2ccccc2)C1 | inactive |
| O=C(C[C@@H]1CC[C@@H]2NC[C@H](O)COC[C@H]2O1)NCCN1CCCCC1 | inactive |
| CSCC[C@H](NC(=O)[C@H](Cc1ccc(OS(=O)(=O)O)cc1)NC(=O)[C@@H](N)CC(=O)O)C(=O)NCC(=O)N[C@@H](Cc1c[nH]c2ccccc12)C(=O)N[C@@H](CCSC)C(=O)N[C@@H](CC(=O)O)C(=O)N[C@@H](Cc1ccccc1)C(N)=O | active |
| Cn1nc(CN2CCCC2=O)c2c1CN(C(=O)CO)C2 | inactive |
| CN(C)CCCNC(=O)C[C@H]1CC[C@H]2[C@@H](COC[C@H](O)CN2C(=O)Nc2cc(Cl)cc(Cl)c2)O1 | inactive |
| COc1ccc(S(=O)(=O)N2C[C@H](O)COC[C@@H]3O[C@@H](CC(=O)NCCCN(C)C)CC[C@H]32)cc1 | inactive |
| C[C@@H]1CCCCO[C@@H](CN(C)Cc2ccc(C(F)(F)F)cc2)[C@@H](C)CN([C@H](C)CO)C(=O)c2cc(NC(=O)Nc3ccccc3)ccc2O1 | inactive |
| Cc1csc(-c2nnc(Nc3ccc(Oc4ncccc4-c4ccnc(N)n4)cc3)c3ccccc23)c1 | active |
| C[C@H]1CN([C@@H](C)CO)C(=O)c2cc(NC(=O)Nc3cccc4ccccc34)ccc2O[C@@H]1CN(C)Cc1ccc(-c2ccccc2)cc1 | active |
| C[C@@H]1CN([C@@H](C)CO)C(=O)Cc2cc(NC(=O)Nc3ccc(C(F)(F)F)cc3)ccc2O[C@@H]1CN(C)C(=O)NC1CCCCC1 | active |
| C[C@H]1CN([C@@H](C)CO)C(=O)c2cccc(NC(=O)c3cnccn3)c2O[C@H]1CN(C)Cc1ccncc1 | inactive |
| Cc1noc(C)c1NC(=O)Nc1cccc2c1O[C@@H](CN(C)Cc1ccc(Oc3ccccc3)cc1)[C@@H](C)CN([C@H](C)CO)C2=O | inactive |
| COc1ccc(NC(=O)Nc2ccc3c(c2)C(=O)N([C@H](C)CO)C[C@H](C)[C@@H](CN(C)C(=O)Nc2cccc4ccccc24)O3)cc1 | inactive |
| Cc1cc(C(=O)Nc2ccc3c(c2)C(=O)N(C)[C@@H]2CC[C@H](CC(=O)NCC(F)(F)F)O[C@@H]2CO3)no1 | inactive |
| Cc1noc(C)c1NC(=O)Nc1cccc2c1O[C@H](CN(C)S(=O)(=O)c1ccccc1)[C@@H](C)CN([C@@H](C)CO)C2=O | inactive |
| CN1CCN(C(=O)C[C@@H]2CC[C@@H]3[C@H](COC[C@H](O)CN3C(=O)C3CCCC3)O2)CC1 | inactive |
| CC(C)(C)[S@@](=O)N1Cc2cc(C(=O)N3CCc4ccccc4C3)nc(-c3cccc(-c4ccncc4)c3)c2[C@H]1CCO | inactive |
| COc1ccc(NC(=O)Nc2ccc3c(c2)C(=O)N([C@@H](C)CO)C[C@H](C)[C@@H](CN(C)Cc2ccc(C(F)(F)F)cc2)OCCCC[C@@H](C)O3)cc1 | inactive |
| O=C(C[C@H]1C[C@@H]2c3cc(NC(=O)Nc4ccccc4F)ccc3O[C@@H]2[C@H](CO)O1)NCc1ccc(Oc2ccccc2)cc1 | active |

| Compound | cytotoxicity call |
| --- | --- |
| C[C@H](CO)N1C[C@H](C)[C@H](CN(C)Cc2ccc(C(=O)O)cc2)OCCCC[C@H](C)Oc2ccc(NC(=O)C3CCCCC3)cc2C1=O | inactive |
| COc1ccc(CN(C)C[C@@H]2OCCCC[C@@H](C)Oc3ccc(NC(=O)c4ccccc4)cc3C(=O)N([C@@H](C)CO)C[C@@H]2C)cc1 | inactive |
| C[C@H]1CCCCO[C@H](CN(C)C(=O)c2ccccc2)[C@@H](C)CN([C@@H](C)CO)C(=O)c2cc(NC(=O)c3ccccc3)ccc2O1 | inactive |
| COc1cccc(C(=O)Nc2ccc3c(c2)C(=O)N(C)[C@H]2CC[C@H](CC(=O)Nc4ccc5c(c4)CCCC5)O[C@@H]2CO3)c1 | inactive |
| C[C@H]1CN([C@@H](C)CO)C(=O)c2cc(NC(=O)Nc3ccc(F)cc3)ccc2O[C@@H]1CN(C)C(=O)Nc1ccc(C(F)(F)F)cc1 | inactive |
| C[C@@H]1CN([C@@H](C)CO)C(=O)c2cccc(NC(=O)Nc3ccc(C(F)(F)F)cc3)c2O[C@H]1CN(C)Cc1ccc(C(F)(F)F)cc1 | inactive |
| CC(=N)NCc1cccc(CN)c1 | inactive |
| CC(C)(N)C(=O)N[C@H](COCc1ccccc1)C(=O)N1CCC2(CC1)CN(S(C)(=O)=O)c1ccccc12 | active |
| C[C@@H]1CN([C@@H](C)CO)C(=O)c2cc(NC(=O)Nc3ccccc3)ccc2O[C@@H]1CN(C)Cc1ccc(-c2ccccc2)cc1 | active |
| Cc1cc(C)c2c(c1)[C@@H](N(Cc1cc(C(F)(F)F)cc(C(F)(F)F)c1)c1nnn(C)n1)CCCN2C[C@H]1CC[C@H](C(=O)O)CC1 | active |
| C[C@@H]1CCCCO[C@H](CN(C)Cc2ccc(C(F)(F)F)cc2)[C@H](C)CN([C@H](C)CO)C(=O)c2cc(NC(=O)Nc3ccccc3)ccc2O1 | active |
| C[C@@H]1CN([C@H](C)CO)C(=O)c2cc(NC(=O)Nc3ccc(C(F)(F)F)cc3)ccc2O[C@@H](C)CCCCO[C@H]1CN(C)C(=O)Nc1ccc(F)cc1 | inactive |
| C[C@@H]1CN([C@H](C)CO)C(=O)c2cccc(NC(=O)Nc3ccccc3)c2O[C@@H]1CN(C)Cc1ccc(Cl)c(Cl)c1 | inactive |
| C[C@@H]1CN([C@H](C)CO)C(=O)c2cc(NC(=O)CCCN(C)C)ccc2O[C@H]1CN(C)Cc1ccncc1 | inactive |
| Cc1noc(C)c1NC(=O)N[C@H]1CC[C@@H](CC(=O)N2CCN(C)CC2)O[C@@H]1CO | inactive |
| C[C@H](CO)N1C[C@H](C)[C@H](CN(C)S(=O)(=O)c2ccccc2)OCCCC[C@H](C)Oc2ccc(NS(C)(=O)=O)cc2C1=O | inactive |
| COc1ccc(C#Cc2cccc(-c3nc(C(=O)N[C@@H]4CCN(Cc5ccccc5)C4)cc4c3[C@H](CCO)N(S(=O)C(C)(C)C)C4)c2)cc1OC (stereo not given in full) | inactive |
| C[C@@H]1O[C@@H](O[C@H]2[C@H](O[C@H]3[C@H](O)[C@@H](O[C@@H]4O[C@H](CO)[C@@H](O)[C@H](O)[C@H]4O)[C@H](O[C@H]4CC[C@]5(C)[C@H]6CC[C@]78OC[C@@]9(CCC(C)(C)C[C@@H]97)[C@H](O)C[C@@]8(C)[C@]6(C)CC[C@H]5C4(C)C)O[C@@H]3C(=O)O)O[C@H](CO)[C@H](O)[C@@H]2O)[C@H](O)[C@H](O)[C@H]1O | active |
| O=C(N[C@H](c1ccc(F)cc1)c1ccc2ccccc2n1)C1CCN(Cc2ccc(Oc3ccccc3)cc2)CC1 | inactive |
| CCCCC1C(=O)N(c2ccccc2)N(c2ccc(O)cc2)C1=O (stereo not given) | inactive |
| C=CC[C@@H](CC(=O)N[C@H](CO)Cc1ccccc1)C(=O)NC[C@@H](OC(=O)[C@@H](CC=C)Cc1ccc(F)cc1)c1ccccc1 | inactive |
| COc1ccc(S(=O)(=O)N(C)C[C@@H]2Oc3ccc(NC(=O)CCCN(C)C)cc3CC(=O)N([C@@H](C)CO)C[C@@H]2C)cc1 | inactive |

| Compound | cytotoxicity call |
| --- | --- |
| CCN1CCC[C@@H]1CN1CNC(=S)NC1 | inactive |
| Clc1ccc(C(Cn2ccnc2)OCc2c(Cl)cccc2Cl)c(Cl)c1.O=[N+]([O-])O (stereo not given) | inactive |
| O=C(CCCCCNC(=O)OCc1ccc(CO[C@H]2C[C@@H](c3csc4ccccc34)C=C(C(=O)N3CCN(Cc4ccccc4)CC3)O2)cc1)NO | inactive |
| COc1ccc(S(=O)(=O)Nc2ccc3c(c2)C(=O)N([C@H](C)CO)C[C@@H](C)[C@H](CN(C)S(=O)(=O)c2ccc(F)cc2)O3)cc1 | inactive |
| O=S(=O)(NCC[C@@H]1CC[C@@H](NS(=O)(=O)c2ccccc2Cl)[C@@H](CO)O1)c1ccc(F)cc1 | inactive |
| COC(=O)[C@H](Cc1ccccc1)N1CC2=C[C@@H](C3CC3)n3c(=O)n(C)c(=O)n3[C@H]2[C@@H]1[C@@H](O)CCn1cc(-c2cccc(/C=C/C(=O)NO)c2)nn1 | inactive |
| O=C(O)CNC(=O)c1[nH]nc2ccccc12 | inactive |
| CN1C(=O)c2cc(NS(C)(=O)=O)ccc2OC[C@H]2O[C@@H](CC(=O)N3CCOCC3)CC[C@@H]21 | inactive |
| C[C@@H]1CN([C@@H](C)CO)C(=O)c2cc(NC(=O)Nc3ccc(C(F)(F)F)cc3)ccc2O[C@@H]1CN(C)Cc1ccc(C(=O)Nc2ccccc2N)cc1 | inactive |
| C[C@H](CO)N1C[C@H](C)[C@@H](CN(C)C(=O)Nc2ccc(C(F)(F)F)cc2)Oc2ncc(-c3ccc(C#N)cc3)cc2C1=O | inactive |
| CCOC(=O)c1ccc(N)cc1 | inactive |
| C[C@H](CO)N1C[C@H](C)[C@@H](CN(C)Cc2ccncc2)OCCCC[C@H](C)Oc2ccc(NC(=O)CCC(F)(F)F)cc2C1=O | inactive |
| CC(/C=C/C(=O)NO)=C\c1ccccc1OCc1cn(CCNC(=O)[C@@H](NS(=O)(=O)c2ccc(C)cc2)C(C)C)nn1 | inactive |
| O=C1CN(S(=O)(=O)Cc2ccccc2)C[C@@H]2[C@H](c3ccc(C#Cc4cccc(F)c4)cc3)[C@H](CO)N12 | inactive |
| COc1cccc(S(=O)(=O)Nc2ccc3c(c2)[C@H]2C[C@@H](CC(=O)NCCc4ccccc4)O[C@@H](CO)[C@H]2O3)c1 | inactive |
| C[C@H](CO)N1C[C@H](C)[C@@H](CN(C)Cc2ccc3c(c2)OCO3)OCCCC[C@H](C)Oc2ccc(NC(=O)Nc3cccc4ccccc34)cc2C1=O | active |
| Cc1noc(C)c1NC(=O)N(C)C[C@H]1Oc2c(NS(=O)(=O)c3cn(C)cn3)cccc2C(=O)N([C@@H](C)CO)C[C@H]1C | inactive |
| c1ccc(CNc2nn[nH]n2)cc1 | inactive |
| CN(C)C(=O)c1ccc(-c2cccc(-c3nc(C(=O)NCc4ccccc4)cc4c3[C@@H](CCO)N([S@](=O)C(C)(C)C)C4)c2)cc1 | inactive |
| C[C@@H]1CN([C@H](C)CO)C(=O)Cc2cc(NC(=O)Nc3ccc(C(F)(F)F)cc3)ccc2O[C@H]1CN(C)S(=O)(=O)c1ccc(Cl)cc1 | active |
| C/C(=C\CO)CC[C@H](C)CCC[C@H](C)CCCC(C)C | inactive |
